# Experimental data published in PubChem BioAssay (EPA / NIEHS).
# Values joined by “and” are separate entries in the source; they are usually repeats but may differ in a detail not shown here. Equal values may be shown once. Some compounds were tested as several samples or in several runs, with calls that do not always agree. Active and inactive are the calls of the source. The calls were made as follows: active = hit-call score of the fitted dose curve at least 0.9, where 1 is the maximum; inactive = score below 0.9.
# Key:
# Details in all cases: mRNA level, 48 h; actives raise or lower the signal
# [1] = read-out: solute carrier (SLC22A1), SLC22A1 (gene 6580); test: LTEA_HepaRG_SLC22A1: Life Technologies and Expression Analysis (LTEA) Assay for solute carrier (SLC22A1) using HepaRG (AID 2283524)
# Procedure, shortened: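 Human HepaRG cells were plated 48 h, switched to serum-free induction medium, then exposed in duplicate for 48 h to 8-point half-log series from 100 uM in 0.5% DMSO. SLC22A1 mRNA measured by qRT-PCR, normalized to ACTB/GAPDH/POLR2A, fitted bidirectionally versus DMSO.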
# [2] = read-out: Pyruvate Dehydrogenase Kinase 4 (PDK4), PDK4 (gene 5166); test: LTEA_HepaRG_PDK4: Life Technologies and Expression Analysis (LTEA) Assay for Pyruvate Dehydrogenase Kinase 4 (PDK4) using HepaRG (AID 2283525)
# Procedure, shortened: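 Differentiated human HepaRG cells, pre-cultured 48 h, were exposed in duplicate for 48 h in serum-free induction medium to eight half-log concentrations up to 100 uM in 0.5% DMSO. PDK4 mRNA was quantified by qRT-PCR, normalized to ACTB, GAPDH and POLR2A, bidirectional fitting versus DMSO.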
# [3] = read-out: NAD(P)H dehydrogenase [quinone] 1 (NQO1), NQO1 (gene 1728); test: LTEA_HepaRG_NQO1: Life Technologies and Expression Analysis (LTEA) Assay for NAD(P)H dehydrogenase [quinone] 1 (NQO1) using HepaRG (AID 2283526)
# Procedure, shortened: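 Differentiated human HepaRG cells in serum-free induction medium, dosed in duplicate for 48 h at 8 half-log concentrations up to 100 uM in 0.5% DMSO. NQO1 mRNA by qRT-PCR normalized to ACTB, GAPDH, POLR2A; bidirectional fit versus DMSO baseline.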
# [4] = read-out: Nuclear factor erythroid 2-related factor 2 (Homo sapiens) (UniProt Q16236); test: LTEA_HepaRG_NFE2L2: Life Technologies and Expression Analysis (LTEA) Assay for Nuclear factor erythroid 2-related factor 2 (NFE2L2) Transcription Factor using HepaRG (AID 2283527);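 as to outcome: TaqMan qRT-PCR transcript level normalised to ACTB GAPDH and POLR2A housekeeping genes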
# Procedure, shortened: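 Differentiated human HepaRG cells in serum-free induction medium were exposed for 48 h to eight concentrations (top 100 uM, half-log dilutions, 0.5% DMSO), in duplicate. NFE2L2 mRNA was quantified by TaqMan qRT-PCR, normalized to ACTB, GAPDH and POLR2A, with bidirectional fitting versus DMSO.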
# [5] = read-out: succinate dehydrogenase complex iron sulfur subunit B (SDHB), SDHB (gene 6390); test: LTEA_HepaRG_SDHB: Life Technologies and Expression Analysis (LTEA) Assay for succinate dehydrogenase complex iron sulfur subunit B (SDHB) using HepaRG (AID 2283528)
# Procedure, shortened: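 A human HepaRG culture in serum-free induction medium received test chemicals for 48 h over an eight-point range capped at 100 uM. SDHB expression change was quantified by qRT-PCR.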
# [6] = read-out: Signal transducer and activator of transcription 3 (Homo sapiens) (UniProt P40763); test: LTEA_HepaRG_STAT3: Life Technologies and Expression Analysis (LTEA) Assay for Signal transducer and activator of transcription (STAT3) using HepaRG (AID 2283529)
# Procedure, shortened: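 Differentiated human HepaRG cells in serum-free induction medium were exposed in duplicate for 48 h to eight half-log concentrations up to 100 uM in 0.5% DMSO. STAT3 mRNA was quantified by TaqMan qRT-PCR, normalized to ACTB, GAPDH and POLR2A, and fitted bidirectionally against DMSO.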
# [7] = read-out: solute carrier (SLCO1B1), SLCO1B1 (gene 10599); test: LTEA_HepaRG_SLCO1B1: Life Technologies and Expression Analysis (LTEA) Assay for solute carrier (SLCO1B1) using HepaRG (AID 2283530)
# Procedure, shortened: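 Gain or loss of SLCO1B1 mRNA is fitted against the 0.5% DMSO vehicle in human HepaRG liver cells treated 48 h at up to 100 uM in half-log steps. Expression comes from qRT-PCR normalized to endogenous controls.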
# [8] = read-out: sulfotransferase 2A1 (SULT2A1), SULT2A1 (gene 6822); test: LTEA_HepaRG_SULT2A1: Life Technologies and Expression Analysis (LTEA) Assay for sulfotransferase 2A1 (SULT2A1) using HepaRG (AID 2283531)
# Procedure, shortened: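 Cells were plated and cultured 48 h, switched to serum-free induction medium, then dosed in duplicate for 48 h (8 concentrations, max 100 uM). RNA was isolated and SULT2A1 expression measured by qRT-PCR; gain or loss of signal fitted relative to DMSO.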
# [9] = read-out: Transforming Growth Factor (TGFA), TGFA (gene 7039); test: LTEA_HepaRG_TGFA: Life Technologies and Expression Analysis (LTEA) Assay for Transforming Growth Factor (TGFA) using HepaRG (AID 2283532)
# Procedure, shortened: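 Differentiated human HepaRG cells, plated 48 h then switched to serum-free induction medium, were exposed in duplicate for 48 h to 8-point half-log series from 100 uM in 0.5% DMSO. TGFA mRNA measured by qRT-PCR, normalized to ACTB/GAPDH/POLR2A, bidirectional fit versus DMSO.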
# [10] = read-out: Phosphatase and tensin (PTEN), PTEN (gene 5728); test: LTEA_HepaRG_PTEN: Life Technologies and Expression Analysis (LTEA) Assay for Phosphatase and tensin (PTEN) using HepaRG (AID 2283523)
# Procedure, shortened: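 Differentiated human HepaRG cells, plated 48 h then switched to serum-free induction medium, were exposed in duplicate for 48 h to eight half-log concentrations up to 100 uM in 0.5% DMSO. PTEN mRNA measured by TaqMan qRT-PCR, normalized to ACTB/GAPDH/POLR2A, bidirectional fit versus DMSO.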
# Sequence of Nuclear factor erythroid 2-related factor 2 (Homo sapiens) (Q16236 whole entry, looked up): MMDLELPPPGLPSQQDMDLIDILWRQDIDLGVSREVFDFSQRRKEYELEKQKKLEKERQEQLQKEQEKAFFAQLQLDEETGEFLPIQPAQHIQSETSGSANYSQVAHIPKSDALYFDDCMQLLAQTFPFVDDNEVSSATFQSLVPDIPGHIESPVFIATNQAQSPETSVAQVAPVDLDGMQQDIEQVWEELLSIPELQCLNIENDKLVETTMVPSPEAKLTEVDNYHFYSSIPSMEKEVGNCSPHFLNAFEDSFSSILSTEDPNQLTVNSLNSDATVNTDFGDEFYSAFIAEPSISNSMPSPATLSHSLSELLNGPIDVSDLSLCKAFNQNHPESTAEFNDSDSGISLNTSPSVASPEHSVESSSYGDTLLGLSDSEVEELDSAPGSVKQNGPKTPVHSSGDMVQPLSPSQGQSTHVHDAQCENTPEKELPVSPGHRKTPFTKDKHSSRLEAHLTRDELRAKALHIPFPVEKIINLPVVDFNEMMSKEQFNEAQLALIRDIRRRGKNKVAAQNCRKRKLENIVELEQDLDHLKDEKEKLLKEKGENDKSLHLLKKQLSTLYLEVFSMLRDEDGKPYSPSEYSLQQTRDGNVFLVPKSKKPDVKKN
# Sequence of Signal transducer and activator of transcription 3 (Homo sapiens) (P40763 whole entry, looked up): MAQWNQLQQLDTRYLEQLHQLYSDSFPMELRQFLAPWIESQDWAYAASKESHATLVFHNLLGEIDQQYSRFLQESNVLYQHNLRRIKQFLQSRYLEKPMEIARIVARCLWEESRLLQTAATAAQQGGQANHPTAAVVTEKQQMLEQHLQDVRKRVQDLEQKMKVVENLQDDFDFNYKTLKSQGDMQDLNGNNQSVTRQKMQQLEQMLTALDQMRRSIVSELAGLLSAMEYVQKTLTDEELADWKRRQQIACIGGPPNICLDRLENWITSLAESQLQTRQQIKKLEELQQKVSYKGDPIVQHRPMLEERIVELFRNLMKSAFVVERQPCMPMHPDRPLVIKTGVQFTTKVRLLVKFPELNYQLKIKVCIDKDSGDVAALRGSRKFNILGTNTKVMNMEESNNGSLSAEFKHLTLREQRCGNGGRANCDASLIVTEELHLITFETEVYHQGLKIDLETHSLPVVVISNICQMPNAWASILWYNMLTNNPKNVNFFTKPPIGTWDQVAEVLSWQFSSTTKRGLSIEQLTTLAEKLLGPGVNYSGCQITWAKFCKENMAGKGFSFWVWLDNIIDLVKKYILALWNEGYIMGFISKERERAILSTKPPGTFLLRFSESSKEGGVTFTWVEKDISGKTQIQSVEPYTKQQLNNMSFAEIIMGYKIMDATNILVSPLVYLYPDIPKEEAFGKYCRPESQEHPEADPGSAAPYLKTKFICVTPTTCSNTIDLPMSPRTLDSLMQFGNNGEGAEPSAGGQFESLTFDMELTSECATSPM
compound,measurement,setting,value
CN(C)C(=O)Nc1ccc(Cl)c(Cl)c1,AC50,[1],51.5 µM (active)
same,outcome,[2],inactive
same,outcome,[3],inactive
same,AC50,[4],83.3 µM (active)
same,outcome,[5],inactive
same,outcome,[6],inactive
same,outcome,[7],inactive
same,outcome,[8],inactive
same,outcome,[9],inactive
CCCN(CCC)C(=O)SCC,outcome,[10],inactive
same,outcome,[1],inactive
same,outcome,[2],inactive
same,outcome,[3],inactive
same,outcome,[4],inactive
same,outcome,[5],inactive
same,outcome,[6],inactive
same,outcome,[7],inactive
same,outcome,[8],inactive
same,outcome,[9],inactive
C#CCOC(=O)[C@@H](C)Oc1ccc(Oc2ncc(Cl)cc2F)cc1,outcome,[10],inactive
same,outcome,[1],inactive
same,AC50,[2],50 µM (active)
same,outcome,[3],inactive
same,outcome,[4],inactive
same,outcome,[5],inactive
same,outcome,[6],inactive
same,outcome,[7],inactive
same,outcome,[8],inactive
same,outcome,[9],inactive
S=C([S-])NCCNC(=S)[S-].[Mn+2],AC50,[10],4.48 µM (active)
same,AC50,[1],2.8 µM (active)
same,AC50,[2],5.86 µM (active)
same,outcome,[3],inactive
same,outcome,[4],inactive
same,AC50,[5],1.77 µM (active)
same,AC50,[6],1.94 µM (active)
same,AC50,[7],3.85 µM (active)
same,AC50,[8],3.76 µM (active)
same,AC50,[9],7.01 µM (active)
CC1(C)C(C=C(Cl)Cl)C1C(=O)OCc1cccc(Oc2ccccc2)c1 (stereo unspecified),outcome,[1],inactive
same,outcome,[2],inactive
same,outcome,[3],inactive
same,outcome,[4],inactive
same,outcome,[5],inactive
same,outcome,[6],inactive
same,outcome,[7],inactive
same,outcome,[8],inactive
same,outcome,[9],inactive
CCOC(=O)c1ccc(O)cc1,outcome,[1],inactive
same,outcome,[2],inactive
same,outcome,[3],inactive
same,outcome,[4],inactive
same,outcome,[5],inactive
same,outcome,[6],inactive
same,outcome,[7],inactive
same,outcome,[8],inactive
same,outcome,[9],inactive
CC(=O)S[C@@H]1CC2=CC(=O)CC[C@]2(C)[C@H]2CC[C@@]3(C)[C@@H](CC[C@@]34CCC(=O)O4)[C@H]12,AC50,[1],55.5 µM (active)
same,AC50,[2],50 µM (active)
same,outcome,[3],inactive
same,outcome,[4],inactive
same,outcome,[5],inactive
same,outcome,[6],inactive
same,AC50,[7],50.4 µM (active)
same,AC50,[8],50 µM (active)
same,outcome,[9],inactive
S=C(S)NCCNC(=S)S.[Mn+2].[S-]C([S-])=NCCN=C([S-])[S-].[Zn+2],AC50,[1],985 nM (active) and 1.14 µM (active) and 908 nM (active)
same,AC50,[2],3.66 µM (active) and 3.63 µM (active)
same,outcome,[2],inactive
same,AC50,[3],0.903 µM (active)
same,outcome,[3],inactive
same,AC50,[4],255 nM (active) and 539 nM (active)
same,outcome,[4],inactive
same,AC50,[5],601 nM (active) and 552 nM (active) and 792 nM (active)
same,AC50,[6],809 nM (active) and 549 nM (active) and 297 nM (active)
same,AC50,[7],1.25 µM (active) and 1.22 µM (active) and 1.54 µM (active)
same,AC50,[8],1.2 µM (active) and 1.29 µM (active) and 1.56 µM (active)
same,AC50,[9],4.16 µM (active) and 3.27 µM (active) and 4.59 µM (active)
Cc1nn(C)c(Oc2ccccc2)c1C=NOCc1ccc(C(=O)OC(C)(C)C)cc1,outcome,[10],inactive
same,AC50,[1],12.3 µM (active)
same,outcome,[2],inactive
same,outcome,[3],inactive
same,AC50,[4],33 µM (active)
same,outcome,[5],inactive
same,outcome,[6],inactive
same,AC50,[7],23.2 µM (active)
same,AC50,[8],42.4 µM (active)
same,AC50,[9],12.2 µM (active)
C[C@]12C[C@H](O)[C@H]3[C@@H](CCC4=CC(=O)CC[C@@]43C)[C@@H]1CC[C@@H]2C(=O)CO,outcome,[10],inactive
same,outcome,[1],inactive
same,outcome,[2],inactive
same,outcome,[3],inactive
same,outcome,[4],inactive
same,outcome,[5],inactive
same,outcome,[6],inactive
same,AC50,[7],50 µM (active)
same,AC50,[8],66.4 µM (active)
same,outcome,[9],inactive
CCNc1nc(N)nc(Cl)n1,outcome,[1],inactive
same,outcome,[2],inactive
same,outcome,[3],inactive
same,outcome,[4],inactive
same,outcome,[5],inactive
same,outcome,[6],inactive
same,outcome,[7],inactive
same,outcome,[8],inactive
same,outcome,[9],inactive
O=C(c1ccccc1)C1CCCCC1,outcome,[1],inactive
same,outcome,[2],inactive
same,outcome,[3],inactive
same,outcome,[4],inactive
same,outcome,[5],inactive
same,outcome,[6],inactive
same,outcome,[7],inactive
same,outcome,[8],inactive
same,outcome,[9],inactive
CSC(=O)c1cccc2nnsc12,outcome,[10],inactive
same,outcome,[1],inactive
same,outcome,[2],inactive
same,outcome,[3],inactive
same,outcome,[4],inactive
same,outcome,[5],inactive
same,outcome,[6],inactive
same,outcome,[7],inactive
same,outcome,[8],inactive
same,outcome,[9],inactive
